Experimental data from PubChem BioAssay (NCATS).
Records with an inconclusive call do not appear. The source made the active and inactive calls. Unless noted, calls come from the whole dose curve; as a rule, active = well fitted curve in the direction sought with a large enough effect; inconclusive = small, poorly fitted or top-dose-only effect, or another doubt; inactive = no such curve, though single readings can be large; an effect the other way counts as inactive or inconclusive.

How the values were obtained:
[1] = Counterscreen for APE1 Inhibitors: Fluorescent Dye Displacement Validation Assay (AID 1707);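 note: plate controls were ThO with dsDNA and no compound for no effect and ThO without dsDNA for full effect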
In short: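 ThO 250 nM + dsDNA 50 nM (THF abasic site, 5'-TAMRA), Tris-HCl pH7.5/50mM NaCl/2 mM MgCl2/0.01% Tween-20; compounds pin-transferred; ex 480/em 540 nm endpoint. Neutral = no compound; no-DNA ThO wells = negative control.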

[2] = target: Endonuclease 4 (Escherichia coli (strain K12)) (UniProt P0A6C1); assay: Counterscreen for APE1 Inhibitors: qHTS Validation Assay for Inhibitors of Endonuclease IV (AID 1708); note: % is set by controls: 0 for no effect and ±100 for the full control effect
In short: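 Concentration-response counterscreen run identically to the APE1 assay: 15 min room-temperature preincubation of 2 nM enzyme with compound, reaction started with 50 nM quenched abasic DNA, progress taken from kinetic fluorescence.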

[3] = qHTS for differential inhibitors of proliferation of Plasmodium falciparum line 7G8 (AID 1815);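 note: parasite growth measured after three days of incubation; plate controls were vehicle wells for no effect and reference inhibitor wells for full effect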
[4] = qHTS for differential inhibitors of proliferation of Plasmodium falciparum line GB4 (AID 1816); conditions: Potency: Plasmodium falciparum GB4 proliferation inhibition;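 note: parasite growth measured after 72 h incubation; 0% = vehicle DMSO and -100% = reference inhibitor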
[5] = qHTS for differential inhibitors of proliferation of Plasmodium falciparum line 3D7 (AID 1876);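 note: parasite growth measured after three days of culture; 0% = vehicle wells and -100% = reference inhibitor wells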
[6] = qHTS for differential inhibitors of proliferation of Plasmodium falciparum line D10 (AID 1877);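 note: parasites grown with compound for 72 h before DNA staining; plate controls were vehicle wells for no effect and reference inhibitor wells for full effect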
[7] = qHTS for differential inhibitors of proliferation of Plasmodium falciparum line Dd2 (AID 1882); conditions: Potency: Plasmodium falciparum Dd2 proliferation inhibition;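 note: series mostly up to about 29 µM; plate controls were DMSO vehicle for no effect and 0.29 µM artemisinin for full effect; nearly all actives have a fitted effect of over 65% in size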
In short: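 Dd2-infected erythrocytes (0.3% parasitemia, 2.5% hematocrit final) incubated with compound 72 h at 37 C, 5% CO2; lysed with saponin/Triton buffer containing SYBR Green I, incubated overnight in the dark, then read by fluorescence (485/535 nm). Normalized to 0.29 uM artemisinin and DMSO.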

[8] = qHTS for differential inhibitors of proliferation of Plasmodium falciparum line W2 (AID 1883); conditions: Potency: Plasmodium falciparum W2 proliferation inhibition;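 note: parasites grown with compound for 72 h before lysis and staining; 0% = vehicle wells and -100% = control inhibitor wells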
[9] = qHTS for differential inhibitors of proliferation of Plasmodium falciparum line HB3 (AID 1886); conditions: Potency: Plasmodium falciparum HB3 proliferation inhibition;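 note: parasites grown with compound for 72 h before SYBR Green readout; plate controls were vehicle for no effect and reference inhibitor for full effect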
[10] = qHTS Assay for Modulators of Human Peripheral Myelin Protein 22 (PMP22) Expression/Activity (AID 1967; active = well fitted curve in the direction sought with a large enough effect in the signal ratio; the % refers to the signal ratio;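 note: 0% = untreated cells and 100% end not stated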)
In short: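 Mouse MSC80 Schwann cells carrying Pmp22 promoter–green click beetle luciferase plus EF-alpha–red luciferase control, dosed 24 h at 37 °C. Dual-filter luminescence, overlap-corrected; %Activity from green/red ratio normalised to untreated cells, concentration-response curves fitted.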

[11] = target: Ferritin light chain (Equus caballus) (UniProt P02791); assay: qHTS Validation Assay for Identification of Novel General Anesthetics (AID 2323); note: series mostly up to about 77 µM; % is set by controls: 0 for no effect and ±100 for the full control effect
In short: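 Horse-spleen apoferritin (10 uM) in PBS with 50% saturated 1-aminoanthracene; compounds pin-transferred, 10 min at room temperature. Fluorescence read at 380/535 nm, normalized to free 1-AMA and 1-AMA/apoferritin values; four-parameter Hill fit.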

[12] = target: ATP-dependent DNA helicase Q1 (Homo sapiens) (UniProt P46063); assay: qHTS Validation Assay for Inhibitors of RecQ-Like Dna Helicase 1 (RECQ1) (AID 2353);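 note: plate controls were DMSO vehicle for no effect and enzyme-free control for full effect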
In short: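 50 nM RECQ1T1 preincubated 15 min with compound in Tris pH 8.0 buffer with MgCl2, DTT, Tween-20 and 2.5 ug/ml poly(dI-dC); started with 200 nM TAMRA/BHQ-2 forked duplex and 2 mM ATP. Unwinding read as fluorescence (525/598 nm), two reads 2 h apart.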

[13] = Validation screen for small molecules that induce DNA re-replication in MCF 10A normal breast cells (AID 463097); note: 0% is about no effect; nearly all actives have a fitted effect of over 60% in size
In short: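 MCF 10A cells exposed to compound 48 hr at 37 C, 5% CO2, then Hoechst-stained 40 min. Laser-scanning imaging of nuclear DNA content (405 nm ex, 500-530 nm em); re-replication scored as rise in nuclei with elevated fluorescence intensity.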

[14] = Quantitative high throughput screen for delayed death inhibitors of the malarial parasite plastid, 96 hour incubation (AID 488745); note: series mostly up to about 29 µM; % is set by controls: 0 for no effect and ±100 for the full control effect; nearly all actives have a fitted effect of over 70% in size
In short: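 Luciferase-expressing P. falciparum in erythrocytes (2% hematocrit, 0.1% parasitemia) incubated with compound for 96 h at 37 C, 5% CO2, in RPMI 1640 with 0.5% Albumax. Growth inhibition read as decreased luminescence.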

[15] = Quantitative high throughput screen for delayed death inhibitors of the malarial parasite plastid, 48 hour incubation (AID 488752); note: % is set by controls: 0 for no effect and ±100 for the full control effect; nearly all actives have a fitted effect of over 65% in size
In short: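 Erythrocytes infected with firefly luciferase-expressing P. falciparum (2% hematocrit, 0.1% parasitemia) cultured with compound for 48 h at 37 C, 5% CO2, in RPMI 1640/0.5% Albumax. Growth inhibition read as loss of luminescence.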

[16] = target: M-phase phosphoprotein 8 (Homo sapiens) (UniProt Q99549); assay: qHTS Validation Assay for Inhibitors for MPP8 Chromodomain Interactions with Methylated Histone Tails (AID 488949); note: top concentration of the series differs between compounds; % is set by controls: 0 for no effect and ±100 for the full control effect; nearly all actives have a fitted effect of over 55% in size
In short: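 MPP8 (50 nM) was pre-bound to 50 nM biotinylated H3(1-18)K9me3 peptide in PBS pH 7.4 with 0.01% Tween-20. Compounds were then added for 30 min at room temperature, and complex disruption was read by AlphaScreen with streptavidin donor and nickel-chelate acceptor beads.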

[17] = target: Transient receptor potential cation channel subfamily V member 1 (Homo sapiens) (UniProt Q8NER1); assay: HTS Assay for Compounds that Act as Enhancers of the Vanilloid Receptor 1 (AID 488979); note: 0% is about no effect
In short: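 TRPV1-expressing cells loaded with Fluo-8 calcium dye; compounds added and calcium influx read kinetically for 3 min (agonist phase), then capsaicin at EC20 added and read 2 min more for enhancement. Fluorescence ex 480/em 520 nm.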

[18] = target: Thyrotropin receptor (Homo sapiens) (UniProt P16473); assay: qHTS Assay for Antagonists of the Thyroid Stimulating Hormone Receptor (AID 488980); note: series mostly up to about 58 µM; 0% is about no effect
In short: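 TSHR-transfected HEK293 cells (2000/well) in HEPES-buffered HBSS with 70 uM RO 20-1724 were stimulated with 4 nM TSH (EC80, final) in the presence of compound. cAMP was measured by HTRF competition after lysis and 30 min at RT.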

[19] = target: Thyrotropin-releasing hormone receptor (Homo sapiens) (UniProt P34981); assay: qHTS for Small Molecule Agonists and Allosteric Enhancers of Human TRH Receptor: Validation Screen for Agonists (AID 493127;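 active = calcium activation more than 3 SD above the typical response in the agonist read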; note: 0% is about no effect); conditions: TRH receptor agonist cell assay; at 2 µM; hits give high values
In short: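 TRHR cells loaded with fluo-8 calcium dye; FDSS kinetic fluorescence (Ex 480/Em 530) read at 1 s/cycle after 23 nL compound addition. Agonist-mode calcium response recorded before the 10 nM TRH (EC20) addition.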

[20] = target: Galactokinase (Homo sapiens) (UniProt P51570); assay: qHTS Validation Assay for Inhibitors of Human Galactokinase (GALK) (AID 493189); note: 0% is about no effect
In short: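 GALK (5 nM) with 35 uM ATP and 100 uM galactose in HEPES pH 8.0 with MgCl2, NaCl, DTT and BSA. Reaction ran 1 h at room temperature. Residual ATP read by Kinase-Glo Plus luminescence.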

[21] = target: Voltage-gated inwardly rectifying potassium channel KCNH2 (Homo sapiens) (UniProt Q12809); assay: qHTS Assay for Small Molecule Inhibitors of the Human hERG Channel Activity (AID 588834);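 note: top concentration of the series differs between compounds; % is set by controls: 0 for no effect and ±100 for the full control effect; lower thallium flux fluorescence means stronger hERG block; nearly all actives have a fitted effect of over 50% in size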
In short: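 U2OS cells BacMam-transduced with hERG, 2000 cells/well, compound ~10 min at 37 °C before stimulation buffer. FluxOR thallium flux fluorescence read kinetically on FDSS; decrease indicates block; AC50 from Hill fits.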

Chain of ATP-dependent DNA helicase Q1 (Homo sapiens) (P46063 whole entry, looked up): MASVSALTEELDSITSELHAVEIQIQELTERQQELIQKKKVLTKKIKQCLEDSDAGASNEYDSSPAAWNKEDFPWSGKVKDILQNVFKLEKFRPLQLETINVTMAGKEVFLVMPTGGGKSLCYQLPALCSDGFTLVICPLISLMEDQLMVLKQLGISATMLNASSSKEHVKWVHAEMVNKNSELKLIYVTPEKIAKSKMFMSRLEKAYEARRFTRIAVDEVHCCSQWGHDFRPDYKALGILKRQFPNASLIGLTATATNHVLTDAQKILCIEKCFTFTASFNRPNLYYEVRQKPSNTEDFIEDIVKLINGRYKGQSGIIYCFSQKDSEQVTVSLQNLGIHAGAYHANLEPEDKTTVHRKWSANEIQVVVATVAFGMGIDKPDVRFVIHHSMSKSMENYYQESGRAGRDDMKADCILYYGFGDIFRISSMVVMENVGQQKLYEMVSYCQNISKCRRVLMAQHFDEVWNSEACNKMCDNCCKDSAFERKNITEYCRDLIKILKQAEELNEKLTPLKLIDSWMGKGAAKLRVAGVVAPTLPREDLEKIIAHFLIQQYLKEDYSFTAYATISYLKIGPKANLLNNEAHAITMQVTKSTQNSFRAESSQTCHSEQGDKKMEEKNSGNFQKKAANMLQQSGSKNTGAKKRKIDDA
Chain of M-phase phosphoprotein 8 (Homo sapiens) (Q99549 whole entry, looked up): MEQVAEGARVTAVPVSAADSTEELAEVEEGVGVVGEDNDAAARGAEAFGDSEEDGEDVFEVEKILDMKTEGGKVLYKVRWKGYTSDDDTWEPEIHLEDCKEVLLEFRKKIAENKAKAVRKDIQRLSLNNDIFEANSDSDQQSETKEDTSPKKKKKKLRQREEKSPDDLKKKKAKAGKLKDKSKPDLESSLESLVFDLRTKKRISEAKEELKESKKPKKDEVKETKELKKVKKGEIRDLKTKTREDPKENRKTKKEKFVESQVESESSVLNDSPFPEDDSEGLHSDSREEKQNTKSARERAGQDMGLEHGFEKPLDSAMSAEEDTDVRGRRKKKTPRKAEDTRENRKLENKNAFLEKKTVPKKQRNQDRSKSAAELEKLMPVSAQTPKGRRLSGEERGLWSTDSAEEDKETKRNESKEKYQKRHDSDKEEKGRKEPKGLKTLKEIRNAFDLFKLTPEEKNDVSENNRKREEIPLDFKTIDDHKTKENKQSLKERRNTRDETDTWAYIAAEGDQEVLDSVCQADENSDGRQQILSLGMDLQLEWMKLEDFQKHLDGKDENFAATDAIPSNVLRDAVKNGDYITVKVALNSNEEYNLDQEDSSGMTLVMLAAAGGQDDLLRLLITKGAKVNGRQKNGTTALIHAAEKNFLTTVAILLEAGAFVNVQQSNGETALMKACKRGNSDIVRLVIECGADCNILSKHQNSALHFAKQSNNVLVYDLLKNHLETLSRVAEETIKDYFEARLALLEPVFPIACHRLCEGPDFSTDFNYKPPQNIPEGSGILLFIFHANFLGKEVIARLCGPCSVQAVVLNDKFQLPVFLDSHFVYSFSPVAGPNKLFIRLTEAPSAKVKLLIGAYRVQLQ
Chain of Thyrotropin-releasing hormone receptor (Homo sapiens) (P34981 whole entry, looked up): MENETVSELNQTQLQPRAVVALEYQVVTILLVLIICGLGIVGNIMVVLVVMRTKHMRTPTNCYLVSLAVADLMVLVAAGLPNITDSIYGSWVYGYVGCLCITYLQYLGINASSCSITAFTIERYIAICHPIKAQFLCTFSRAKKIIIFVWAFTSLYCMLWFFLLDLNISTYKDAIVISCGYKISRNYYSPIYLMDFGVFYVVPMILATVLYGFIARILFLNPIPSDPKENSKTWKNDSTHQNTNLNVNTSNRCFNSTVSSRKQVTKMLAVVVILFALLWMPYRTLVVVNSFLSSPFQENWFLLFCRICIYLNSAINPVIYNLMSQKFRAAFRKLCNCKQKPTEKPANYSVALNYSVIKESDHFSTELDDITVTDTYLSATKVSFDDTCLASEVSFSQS
Chain of Voltage-gated inwardly rectifying potassium channel KCNH2 (Homo sapiens) (Q12809 whole entry, looked up): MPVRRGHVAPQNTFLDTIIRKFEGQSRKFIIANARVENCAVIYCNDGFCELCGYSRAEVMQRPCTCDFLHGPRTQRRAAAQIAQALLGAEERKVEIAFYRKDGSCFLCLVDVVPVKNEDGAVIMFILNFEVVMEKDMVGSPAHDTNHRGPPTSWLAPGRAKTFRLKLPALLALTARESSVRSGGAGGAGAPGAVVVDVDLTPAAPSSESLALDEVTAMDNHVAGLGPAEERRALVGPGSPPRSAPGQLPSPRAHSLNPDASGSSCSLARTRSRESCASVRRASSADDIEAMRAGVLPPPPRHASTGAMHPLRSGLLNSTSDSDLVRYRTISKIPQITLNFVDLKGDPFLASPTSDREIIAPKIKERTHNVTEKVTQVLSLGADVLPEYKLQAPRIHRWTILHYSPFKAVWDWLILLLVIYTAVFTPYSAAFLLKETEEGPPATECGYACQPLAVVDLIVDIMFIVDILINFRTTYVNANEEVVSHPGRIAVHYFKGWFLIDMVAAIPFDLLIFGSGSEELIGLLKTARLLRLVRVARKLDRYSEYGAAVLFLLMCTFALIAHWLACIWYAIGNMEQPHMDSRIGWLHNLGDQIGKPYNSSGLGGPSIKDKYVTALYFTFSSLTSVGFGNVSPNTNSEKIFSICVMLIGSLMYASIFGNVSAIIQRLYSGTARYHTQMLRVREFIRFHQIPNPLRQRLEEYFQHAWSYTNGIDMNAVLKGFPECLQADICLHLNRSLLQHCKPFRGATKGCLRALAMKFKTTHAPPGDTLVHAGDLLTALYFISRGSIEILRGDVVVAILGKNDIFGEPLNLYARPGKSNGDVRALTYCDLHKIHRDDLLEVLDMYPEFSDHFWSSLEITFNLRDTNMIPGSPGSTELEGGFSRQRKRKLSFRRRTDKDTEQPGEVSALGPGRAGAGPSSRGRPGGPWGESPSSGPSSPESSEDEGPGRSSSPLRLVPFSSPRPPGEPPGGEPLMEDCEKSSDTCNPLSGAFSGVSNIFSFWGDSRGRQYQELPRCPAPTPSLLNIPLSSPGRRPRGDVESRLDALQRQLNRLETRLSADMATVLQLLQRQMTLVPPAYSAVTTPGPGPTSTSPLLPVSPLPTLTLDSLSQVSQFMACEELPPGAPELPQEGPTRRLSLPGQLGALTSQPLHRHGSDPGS
Chain of Transient receptor potential cation channel subfamily V member 1 (Homo sapiens) (Q8NER1 whole entry, looked up): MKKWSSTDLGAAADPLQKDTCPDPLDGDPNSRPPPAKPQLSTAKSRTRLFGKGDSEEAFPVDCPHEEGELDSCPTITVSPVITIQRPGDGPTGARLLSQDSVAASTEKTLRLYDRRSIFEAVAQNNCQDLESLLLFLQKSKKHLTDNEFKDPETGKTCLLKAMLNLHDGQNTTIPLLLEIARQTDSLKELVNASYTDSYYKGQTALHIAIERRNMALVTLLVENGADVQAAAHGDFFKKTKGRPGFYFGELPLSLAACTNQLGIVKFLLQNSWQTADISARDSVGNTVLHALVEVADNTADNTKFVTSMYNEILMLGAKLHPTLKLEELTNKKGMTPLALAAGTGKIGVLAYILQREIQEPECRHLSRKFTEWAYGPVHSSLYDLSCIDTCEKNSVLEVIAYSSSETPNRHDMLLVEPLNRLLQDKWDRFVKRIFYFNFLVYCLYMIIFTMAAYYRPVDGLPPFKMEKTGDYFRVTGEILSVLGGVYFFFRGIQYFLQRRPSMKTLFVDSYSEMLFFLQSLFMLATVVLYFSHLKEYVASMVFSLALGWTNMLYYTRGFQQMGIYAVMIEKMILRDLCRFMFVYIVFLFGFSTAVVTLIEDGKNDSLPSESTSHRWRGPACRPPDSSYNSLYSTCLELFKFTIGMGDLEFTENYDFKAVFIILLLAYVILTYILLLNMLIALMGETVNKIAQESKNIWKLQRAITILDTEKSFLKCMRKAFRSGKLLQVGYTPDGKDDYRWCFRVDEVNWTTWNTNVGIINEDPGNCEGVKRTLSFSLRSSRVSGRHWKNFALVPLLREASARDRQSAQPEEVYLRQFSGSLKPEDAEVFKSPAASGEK
Chain of Ferritin light chain (Equus caballus) (P02791 2-175 limits assumed): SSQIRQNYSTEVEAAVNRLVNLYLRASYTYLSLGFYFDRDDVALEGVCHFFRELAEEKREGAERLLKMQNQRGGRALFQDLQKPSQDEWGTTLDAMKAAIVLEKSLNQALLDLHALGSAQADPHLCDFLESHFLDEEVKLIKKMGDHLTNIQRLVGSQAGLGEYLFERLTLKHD
Chain of Galactokinase (Homo sapiens) (P51570 whole entry, looked up): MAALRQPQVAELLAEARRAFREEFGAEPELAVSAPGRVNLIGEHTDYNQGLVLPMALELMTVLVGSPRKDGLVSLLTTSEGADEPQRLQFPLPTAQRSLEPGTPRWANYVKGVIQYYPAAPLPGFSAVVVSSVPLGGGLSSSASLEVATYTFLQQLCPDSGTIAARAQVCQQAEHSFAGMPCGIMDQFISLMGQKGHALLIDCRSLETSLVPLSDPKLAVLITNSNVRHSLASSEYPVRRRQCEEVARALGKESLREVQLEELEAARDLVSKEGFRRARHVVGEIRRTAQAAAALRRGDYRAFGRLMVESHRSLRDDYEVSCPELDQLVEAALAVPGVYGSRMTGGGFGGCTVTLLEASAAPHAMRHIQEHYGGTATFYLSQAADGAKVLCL

O=C(Cc1ccc(Cl)c(Cl)c1)OCCN1CCCC1
inactive: Potency [1] | outcome [2] | Potency [3] | Potency [4] | Potency [5] | Potency [6] | Potency [7] | Potency [8] | Potency [9] | outcome [10] | outcome [11] | Potency [12] | outcome [13] | Potency [14] | Potency [15] | Potency [16] | outcome [17] | outcome [18] | activation [19] 1.06% | outcome [20] | Potency [21]
